The source of these data is PubChem BioAssay.

Molecules are shown by their SMILES. The source made the active and inactive calls.

One test has as its target Albumin (Bos taurus) (UniProt P02769). The experiment in a line: bovine serum albumin binders on microarray, profiling panel, artefact control for SMM control protein annotation, biochemical, small-molecule microarray, Alexa647 label, 635/667 nm fluorescence (AID 1118).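 Also: score merges 667 nm emission intensity and signal-to-noise per printed compound spot.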 The note with it: BSA-A647 binding, fluorescence 635 nm, higher = more signal.
The nature of test [1]: small-molecule microarray binders of probe aXIP, primary screen, biochemical, NeuroSMM set, 635/667 nm fluorescence (AID 1119).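 Also: probe is the protein aXip251-270 applied at 1 µg/mL to compound-printed slides; binding of probe to printed compounds measured as 667 nm fluorescence plus signal to noise.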 The settings on record: higher = more signal, called active from +8 up or from −8 down.
A short description of test [2]: small-molecule binders of probe aNOTCH3, primary screen, biochemical, small-molecule microarray, 635/667 nm fluorescence (AID 1120).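 Also: probe is a biotin-tagged antibody raised against NOTCH3 rather than NOTCH3 protein; score merges spot fluorescence near 667 nm with spot signal to noise.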 The settings on record: higher = more signal.
The nature of test [3]: small-molecule binders of probe aNOTCH2, primary screen, biochemical, small-molecule microarray, 635/667 nm fluorescence (AID 1121).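 Also: score merges feature fluorescence read at 667 nm with its signal to noise.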 The settings on record: higher = more signal.
For test [4], the target named is Carbonic anhydrase 2 (Homo sapiens) (UniProt P00918). The experiment in a line: CAII small-molecule binders, profiling panel, biochemical, small-molecule microarray, Alexa647-labelled CAII (AID 1122). The note with it: CAII-A647 binding fluorescence, higher = more signal.
Test [5] is described as follows: COS7 lysate on small-molecule microarray, probe aHis, 635 nm (AID 1123).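 Also: z-score combines 667nm fluorescence intensity with signal-to-noise per printed compound spot.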 The note with it: COS7 cell lysate, fluorescence, higher = more signal.
A short description of test [6]: compound binding in COS7 lysate, probe aLAP1, primary screen, cell lysate, small-molecule microarray (AID 1124).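 Also: lysate comes from COS7 cells expressing LAP1 and is applied at 0.3 µg/mL; score merges spot fluorescence near 667 nm with signal-to-noise over triplicate slides.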 The settings on record: probe aLAP1, fluorescence, higher = more signal.
In a further test the test system is Sam68 (KHDRBS1). Put plainly: Sam68 small-molecule binders, primary screen, biochemical, small-molecule microarray, 635 nm fluorescence (AID 1125).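 Also: score merges 667 nm channel intensity with signal to noise over triplicate slides.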 The note with it: small-molecule microarray binding, higher = more signal.
Test [7] concerns Chordin-like protein 2 (CHRDL2). Put plainly: CHRDL2 small-molecule binders, primary screen, biochemical, small-molecule microarray, 635 nm fluorescence (AID 1126).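 Also: printed compound slides probed with Chrdl2 protein at 4 µg/mL for 1 h at 4 C; score merges 667 nm emission intensity with signal to noise over three replicate slides.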 The settings on record: small-molecule microarray binding, fluorescence 635 nm; higher = more signal.
Test [8] concerns the target Concanavalin-A (Canavalia ensiformis) (UniProt P02866). Put plainly: ConA small-molecule binders, primary screen, artefact control for SMM control protein annotation, biochemical, small-molecule microarray, Alexa647 label, 635 nm (AID 1127).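 Also: z combines 667 nm emission intensity with signal-to-noise across three replicate slides.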 The note with it: ConA-A647 binding fluorescence, higher = more signal.
Test [9] in a line: anti-His antibody binders, primary screen, artefact control for SMM control protein annotation, biochemical, small-molecule microarray, 635 nm fluorescence (AID 1128).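 Also: score merges feature fluorescence with signal-to-noise for each printed compound spot.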 The settings on record: anti-His Alexa647 antibody binding, higher = more signal.
The test system of test [10] is Human papillomavirus type 1a E7 protein (residues 1-88). The experiment in a line: HPV1a E7 small-molecule binders, primary screen, biochemical, small-molecule microarray, residues 1-88, 635 nm (AID 1129). The note with it: small-molecule microarray binding, fluorescence 635 nm; higher = more signal.
Test [11] deals with Focal adhesion kinase 1 (Homo sapiens) (UniProt Q05397). Put plainly: small-molecule microarray binders of FAK, primary screen, biochemical, 635/667 nm fluorescence, BSA, DTT (AID 1130).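 Also: composite of spot emission at 667 nm and signal to noise over triplicate slides.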 The note with it: PTK2 binding, 635 nm fluorescence, higher = more signal.
Sequence of Focal adhesion kinase 1 (Homo sapiens) (Q05397 whole entry, looked up): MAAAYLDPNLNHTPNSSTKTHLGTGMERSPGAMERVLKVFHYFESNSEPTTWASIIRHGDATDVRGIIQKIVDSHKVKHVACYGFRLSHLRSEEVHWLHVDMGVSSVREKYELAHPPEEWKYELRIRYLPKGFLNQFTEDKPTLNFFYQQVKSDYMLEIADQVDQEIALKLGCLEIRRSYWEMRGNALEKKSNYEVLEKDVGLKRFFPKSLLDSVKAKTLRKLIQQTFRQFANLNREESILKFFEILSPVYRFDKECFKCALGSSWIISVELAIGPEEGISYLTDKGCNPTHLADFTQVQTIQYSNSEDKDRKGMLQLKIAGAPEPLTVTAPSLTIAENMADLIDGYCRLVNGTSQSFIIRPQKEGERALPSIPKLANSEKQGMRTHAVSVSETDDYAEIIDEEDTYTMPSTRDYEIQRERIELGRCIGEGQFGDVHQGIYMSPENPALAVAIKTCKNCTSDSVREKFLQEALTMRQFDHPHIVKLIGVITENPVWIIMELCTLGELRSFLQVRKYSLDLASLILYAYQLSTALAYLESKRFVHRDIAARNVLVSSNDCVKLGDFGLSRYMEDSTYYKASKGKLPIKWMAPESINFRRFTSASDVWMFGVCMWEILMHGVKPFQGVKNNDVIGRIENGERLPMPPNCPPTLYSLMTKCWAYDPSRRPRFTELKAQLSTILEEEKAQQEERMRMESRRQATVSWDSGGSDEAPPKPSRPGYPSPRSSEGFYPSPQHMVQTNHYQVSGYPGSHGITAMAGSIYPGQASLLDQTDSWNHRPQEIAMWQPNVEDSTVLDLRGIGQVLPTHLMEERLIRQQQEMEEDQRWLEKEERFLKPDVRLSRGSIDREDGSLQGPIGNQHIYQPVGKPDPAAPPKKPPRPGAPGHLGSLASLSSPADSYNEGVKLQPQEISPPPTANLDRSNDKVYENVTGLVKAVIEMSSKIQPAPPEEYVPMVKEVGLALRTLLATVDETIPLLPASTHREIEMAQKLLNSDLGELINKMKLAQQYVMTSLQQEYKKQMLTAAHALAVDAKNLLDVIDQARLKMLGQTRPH
Test [12] deals with Fibrinogen (Alexa647-labelled). Put plainly: fibrinogen binders on compound microarrays, profiling panel, artefact control for SMM control-protein annotation, biochemical, small-molecule microarray, 635/667 nm fluorescence (AID 1131).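 Also: z-score merges 667 nm fluorescence with per-spot signal-to-noise over triplicate slides.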 The settings on record: fibrinogen-A647 binding fluorescence, higher = more signal.
Test [13] concerns the target Follistatin (Homo sapiens) (UniProt P19883). Put plainly: follistatin binders on small-molecule microarrays, primary screen, biochemical, small-molecule microarray, 635/667 nm fluorescence (AID 1132). The note with it: FST binding, 635 nm fluorescence, higher = more signal.
Test [14] addresses Fibroblast growth factor 2 (Homo sapiens) (UniProt P09038). The experiment in a line: FGF2 binders on small-molecule microarrays, primary screen, biochemical, small-molecule microarray, 635/667 nm fluorescence (AID 1133). The settings on record: small-molecule microarray binding, FGF2, fluorescence 635/667; higher = more signal.
Test [15] is described as follows: mitochondrial membrane potential change in A549 cells, profiling panel, cell-based, JC-1 fluorescence, basal, 24 h, 100 nL (AID 1138).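 Also: A549 lung adenocarcinoma cells under basal conditions with no added stimulus; test concentration not given here.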 The settings on record: higher = more signal.
The next test deals with Lefty1. Put plainly: Lefty1 binders on small-molecule microarrays, primary screen, biochemical, small-molecule microarray, 635/667 nm fluorescence (AID 1139). The settings on record: small-molecule microarray binding, fluorescence 635/667; higher = more signal.
In test [16] the test system is wheat germ agglutinin (Triticum aestivum), Alexa647-labelled. Put plainly: wheat germ agglutinin binders on compound microarrays, profiling panel, artefact control for SMM control-protein annotation, biochemical, small-molecule microarray, 635/667 nm fluorescence (AID 1140).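 Also: score merges 667 nm feature emission with signal to noise over triplicate slides.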 The settings on record: WGA-A647 binding, 635 nm fluorescence, higher = more signal.
For test [17], the target named is Luciferin 4-monooxygenase (Photinus pyralis) (UniProt P08659). The experiment in a line: firefly luciferase enzyme inhibitors, primary screen, biochemical, luminescence, purified enzyme, 2006 set (AID 1141).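 Also: cell-free assay with purified firefly luciferase at 100 ng per well in PBS; test concentration not given here.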 The note with it: SteadyGlo luminescence, 30 min, higher = more signal, called active from +8 up or from −8 down.
Sequence of Luciferin 4-monooxygenase (Photinus pyralis) (P08659 whole entry, looked up): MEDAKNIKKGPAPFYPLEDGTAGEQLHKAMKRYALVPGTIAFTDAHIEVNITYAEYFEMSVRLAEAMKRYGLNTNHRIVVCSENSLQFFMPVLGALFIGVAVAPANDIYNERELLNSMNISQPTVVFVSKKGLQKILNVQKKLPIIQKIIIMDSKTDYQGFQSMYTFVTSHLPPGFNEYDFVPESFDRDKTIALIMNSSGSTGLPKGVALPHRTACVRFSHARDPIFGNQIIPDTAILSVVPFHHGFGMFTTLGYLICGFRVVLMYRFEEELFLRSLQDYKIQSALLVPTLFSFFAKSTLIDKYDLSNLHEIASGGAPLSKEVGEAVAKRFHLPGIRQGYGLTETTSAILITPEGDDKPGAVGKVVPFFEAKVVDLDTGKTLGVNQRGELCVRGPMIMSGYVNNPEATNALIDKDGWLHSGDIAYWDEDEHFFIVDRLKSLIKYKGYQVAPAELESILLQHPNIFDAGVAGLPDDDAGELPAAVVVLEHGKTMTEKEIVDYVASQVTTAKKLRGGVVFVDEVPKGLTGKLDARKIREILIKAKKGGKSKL

Sequence of Fibroblast growth factor 2 (Homo sapiens) (P09038 whole entry, looked up): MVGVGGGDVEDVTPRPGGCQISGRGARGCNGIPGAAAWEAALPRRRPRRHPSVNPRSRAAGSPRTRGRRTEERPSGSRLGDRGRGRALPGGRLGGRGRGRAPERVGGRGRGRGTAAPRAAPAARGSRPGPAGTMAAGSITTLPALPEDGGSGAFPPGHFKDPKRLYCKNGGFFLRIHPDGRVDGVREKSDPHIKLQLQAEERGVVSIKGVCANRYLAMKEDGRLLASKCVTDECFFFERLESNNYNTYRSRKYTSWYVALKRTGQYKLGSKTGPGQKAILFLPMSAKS
Sequence of Follistatin (Homo sapiens) (P19883 whole entry, looked up): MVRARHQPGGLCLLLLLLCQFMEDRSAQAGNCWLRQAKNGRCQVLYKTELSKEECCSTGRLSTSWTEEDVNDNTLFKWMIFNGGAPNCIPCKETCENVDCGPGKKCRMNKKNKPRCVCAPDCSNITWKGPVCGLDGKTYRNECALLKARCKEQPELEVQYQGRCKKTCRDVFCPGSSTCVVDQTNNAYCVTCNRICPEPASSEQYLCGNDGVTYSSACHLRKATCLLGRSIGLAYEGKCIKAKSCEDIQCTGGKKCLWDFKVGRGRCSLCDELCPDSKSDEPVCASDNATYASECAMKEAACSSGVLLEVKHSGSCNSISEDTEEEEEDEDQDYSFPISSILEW
Sequence of Albumin (Bos taurus) (P02769 whole entry, looked up): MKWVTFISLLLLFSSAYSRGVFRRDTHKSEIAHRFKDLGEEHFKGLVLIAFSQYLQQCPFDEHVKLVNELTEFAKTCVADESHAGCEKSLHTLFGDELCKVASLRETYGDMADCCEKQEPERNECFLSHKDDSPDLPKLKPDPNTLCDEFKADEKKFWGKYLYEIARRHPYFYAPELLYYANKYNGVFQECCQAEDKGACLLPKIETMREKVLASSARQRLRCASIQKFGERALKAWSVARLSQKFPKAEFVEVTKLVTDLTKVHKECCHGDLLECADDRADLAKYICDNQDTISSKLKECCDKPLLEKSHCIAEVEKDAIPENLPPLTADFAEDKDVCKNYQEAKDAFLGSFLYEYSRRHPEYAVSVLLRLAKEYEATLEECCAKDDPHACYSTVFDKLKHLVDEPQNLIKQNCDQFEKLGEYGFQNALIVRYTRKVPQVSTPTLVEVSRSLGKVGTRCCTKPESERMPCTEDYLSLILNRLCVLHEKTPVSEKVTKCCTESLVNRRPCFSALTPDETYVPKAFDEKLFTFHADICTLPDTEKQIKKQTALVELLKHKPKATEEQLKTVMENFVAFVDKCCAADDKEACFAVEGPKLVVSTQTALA
Sequence of Concanavalin-A (Canavalia ensiformis) (P02866 whole entry, looked up): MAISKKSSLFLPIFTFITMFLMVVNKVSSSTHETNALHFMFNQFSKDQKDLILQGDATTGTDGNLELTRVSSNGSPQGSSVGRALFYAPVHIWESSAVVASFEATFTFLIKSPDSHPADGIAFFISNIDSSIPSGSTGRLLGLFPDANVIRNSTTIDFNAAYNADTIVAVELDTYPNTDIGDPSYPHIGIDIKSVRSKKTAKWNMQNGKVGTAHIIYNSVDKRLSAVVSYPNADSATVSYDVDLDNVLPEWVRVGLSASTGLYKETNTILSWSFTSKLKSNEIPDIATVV

With `[N-]=[N+]=Nc1ccccc1[C@@H]1OC(c2ccc(OCCCO)cc2)=N[C@]1(Cc1ccccc1)C(=O)N1CCCCC1`, the composite z-score is 0.712 in the test with Albumin (Bos taurus); 0.22 in test [2]; -0.108 in [3]; 0.415 in test [4]; 1.94 in test [5]; 1.36 in test [6]. The composite z-score in the test on Sam68 (KHDRBS1) was 1.29; in test [7], -0.365; in test [8], 0.948; in [9], 0.782; in test [10], 1.24; in [11] it was 0.218. For the same molecule, the composite z-score in test [12] turned out to be 1.02; in [13] it was 1.21; in test [14], 0.768; in the test on Lefty1 it was 0.816; in [16] it was 1.03. For the same molecule, in test [1], the composite Z-score is 0.254 (inactive). In addition, the z-score is -1.07 in test [15] and -5.31 (inactive) in test [17].
`C=C(/C(=C/C[C@H](OC(C)=O)c1ccc(CO)o1)c1cnc2ccccc2c1)C(C)C`: the composite z-score with Albumin (Bos taurus) is 0.899; in test [2], 0.245; in test [3] it was -0.148; in [4], 0.945; in [5] it was 0.948; in test [6] it was 0.269. Moreover, the composite z-score came to 1.29 in the test on Sam68 (KHDRBS1); 1.06 in test [7]; 1.14 in test [8]; 1.07 in test [9]; 1.16 in test [10]; 0.38 in [11]. In addition, the composite z-score in test [12] is 0.988; in [13], 1.39; in test [14], 1.41; in the test on Lefty1, 1.55; in test [16], 1.33. The composite Z-score in test [1] is 0.456 (inactive). In addition, the z-score in test [15] was -0.874; in test [17], -1.41 (inactive).
For `COc1cc(OC)c(C(O)C2C=CC3C(=O)N(Cc4ccccc4)C(=O)C3N2n2cnnc2)cc1Br` (stereo not given), the composite z-score was 0.725 with Albumin (Bos taurus); 0.056 in test [2]; -0.0398 in [3]; 0.377 in test [4]; 1.64 in test [5]; 0.953 in [6]. The composite z-score is 1.2 in the test with Sam68 (KHDRBS1); -1.15 in test [7]; 0.756 in [8]; 2.21 in [9]; 1.17 in test [10]; 0.381 in test [11]. Besides, the composite z-score in [12] is 0.973; in test [13], 1.03; in test [14], -0.148; in the test on Lefty1 it was 0.363; in test [16] it was 1.02. Also, the composite Z-score in test [1] was -0.395 (inactive). Besides, the z-score in test [15] was -1.08; in test [17] it was 0.647 (inactive).
On to `NC(=O)NCC#Cc1ccc2c(c1)[C@]1(C(=O)N2)[C@H](c2ccccc2OCCO)N2[C@H](c3ccccc3)[C@H](c3ccccc3)OC(=O)[C@H]2[C@@H]1C(=O)NC[C@H](O)c1ccccc1`, for which the composite z-score was 0.63 in the test with Albumin (Bos taurus); -0.143 in [2]; -0.103 in test [3]; 0.582 in [4]; 1.19 in test [5]; 0.428 in test [6]. For the same molecule, the composite z-score in the test on Sam68 (KHDRBS1) is 0.026; in test [7], -0.501; in test [8], 0.68; in test [9] it was 1.1; in test [10] it was -0.28; in test [11] it was 0.183. The composite z-score is 0.699 in test [12]; 0.109 in [13]; -0.751 in test [14]; -0.0823 with Lefty1; 0.91 in test [16]. The composite Z-score in test [1] is -0.17 (inactive). The z-score was -0.203 in test [15] and 0.896 (inactive) in test [17].
In the case of `CS(=O)(=O)CCOC(=O)C1=CC(CCCO)=CC(c2ccc(CN3CCCC3)cc2)N(Cc2sc3ccccc3c2Cl)C=C1C(=O)OCCS(C)(=O)=O` (stereo not given), the composite z-score was 1 with Albumin (Bos taurus); 0.439 in test [2]; 0.251 in test [3]; 0.823 in test [4]; 2.21 in test [5]; 1.12 in test [6]. The composite z-score with Sam68 (KHDRBS1) turned out to be 1.3; in test [7], 1.03; in test [8] it was 1.19; in test [9] it was 2.17; in test [10], 1.18; in [11], 0.45. Moreover, the composite z-score in test [12] was 1; in test [13] it was 0.526; in test [14], 1.21; with Lefty1 it was 0.722; in test [16], 1.31. Further, the composite Z-score in test [1] was 1.14 (inactive). Besides, the z-score in test [15] was 2.31; in test [17], -1.57 (inactive).
